CBFb-RUNX1 inh – inhibitors of human CBF-beta and RUNX1 interaction; 230,000 tested, under 10 active; AlphaScreen CBFb-His/RUNX1-biotin binding, biochemical; AID 1477; Potency, µM (series often up to 59.8 µM), inactives show at the top dose activity, negative = inhibition, actives largely listed as inhibitors; Q01196+Q13951; further: % of control where 0% means no effect
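CBFb-His/RUNX1-biotin, 30 nM each, preincubated 20 min RT; compound 15 min RT; Ni + streptavidin beads 50 ng each, 90 min RT; AlphaScreen read.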
MBNL1-CUG inh – MBNL1-poly(CUG) RNA binding inhibition; TR-FRET MBNL1-His/biotin-(CUG)12 binding, 665/545 ratio; Potency, µM (top dose mostly 57.5 µM), for the others: top-dose activity change, negative = inhibition, usual class: inhibitors; 0.036% of 280,000 active; Q9NR56; active means well fitted inhibition curve with a large enough effect in the signal ratio, with a control signal flat, not every such curve was filed as active; inconclusive means small, poorly fitted or top-dose-only effect, or effect the other way, or a change in a side signal; inactive means no such curve, though single readings can be large or run the other way; the % refers to the signal ratio; further: potency means the concentration at half of the fitted maximal effect; on the % scale 0 is the no-effect control and ±100 the full control effect
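Inhibition of protein-RNA binding appears as loss of TR-FRET between terbium anti-His antibody on MBNL1-His and streptavidin-XL665 on biotin-(CUG)12. Activity is normalized to buffer-only and uninhibited-complex controls.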
Rango dissoc inh – inhibition of RanGTP-driven Rango-importin beta dissociation. O95149+P62826. Biochemical FRET Rango-importin beta, RanGTP-induced dissociation. Potency, µM (highest dose often 46.1 µM), for the others: at the top dose activity change, negative = inhibition. 0.071% of 340,000 active. AID 540253; calls by dose curve; further: potency means the concentration at half of the fitted maximal effect; % of control where 0% means no effect; nearly all actives have a fitted effect of over 45% in size
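Rango/importin beta premix (0.1/0.25 uM final), PBS + 1 mM DTT + 0.02% Tween-20 + 0.1% BSA; cpd 5 min RT; FRET pre-read; + RanGTP-RCC1 (0.6 uM Ran, 2 mM GTP, 0.2 uM RCC1); 45 min RT; FRET post-read, ex 430, em 486/530 nm.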
ClpP mod – qHTS Assay for Activators of ClpP; 1.9% of 340,000 active; AID 651965, 2013; Potency, µM (series often up to 57.5 µM), inactives show top-dose activity change, negative = active; purified B. subtilis ClpP, FRET peptide cleavage, 20 min; ATP-dependent Clp protease proteolytic subunit (Bacillus subtilis (strain 168)), P80244; active means well fitted falling curve with a large enough effect; inconclusive means small, poorly fitted or top-dose-only effect; inactive means no such curve, though single readings can be large or run the other way; further: potency means the concentration at half of the fitted maximal effect; the source files actives as falling curves though it sought activators and does not explain the sign; nearly all actives have a fitted effect of over 65% in size
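Buffer: 100 mM Tris/HCl pH8, 100 mM KCl, 0.05% low protease BSA, 2.5% glycerol, 0.01% Tween-20. ClpP 10 microg/mL final; 20 min RT; delta FRET normalized to ADEP and DMSO controls.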
Rango-impB inh – inhibitors of Rango-importin beta complex formation. Q14974. Rango CFP/YFP FRET sensor + importin beta, 45 min. Potency, µM (titrated, usually from 92.2 µM), for inactives: at the highest dose inhibition of complex formation. 0.031% of 340,000 active; calls by dose curve;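 further: potency means the concentration at half of the fitted maximal effect; 0% = DMSO wells and 100% = buffer wells lacking importin beta; nearly all actives have a fitted effect of over 15% in size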
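FRET biosensor Rango (snurportin 1 IBB between N-terminal EYFP and C-terminal Cerulean), 50 nM in PBS/1 mM DTT/0.02% Tween-20/0.1% BSA, preincubated 5 min RT with compound; 0.125 microM importin beta added, 45 min RT, CFP/YFP FRET ratio read.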
MBNL1 TRFRET – confirmation of inhibitors of human MBNL1-poly(CUG) RNA binding | shares compounds with MBNL1-CUG inh | TR-FRET MBNL1-His / biotin-(CUG)12 binding, 60 min | Potency, µM (highest dose often 57.6 µM), for inactives: top-dose activity change, negative = inhibition, usual class: inhibitors | 50% of 140 active
MBNL1-CUG Alpha – MBNL1-CUG RNA binding inhibition, AlphaScreen validation; shares compounds with MBNL1-CUG inh; AlphaScreen MBNL1-His / biotin-(CUG)12 binding; Potency, µM (titrated, usually from 57.7 µM), for the others: at the highest dose activity, negative = inhibition, usual class: inhibitors; 30% of 140 active; AID 493205
Menin-MLL HTRF – counter-screen for MBNL1-poly(CUG) RNA binding inhibitors; shares compounds with MBNL1-CUG inh; Potency, µM (highest dose often 57.6 µM), without a hit: top-dose activity, negative = inhibition, actives largely listed as inhibitors; 20% of 120 active; His-Menin/biotin-MLL peptide TR-FRET counterscreen
ClpP inh valid – Bacillus subtilis ClpP inhibition, validated hit; purified B. subtilis ClpP, FRET-FV substrate cleavage, 20 min; shares compounds with ClpP mod; 40% of 470 active; Potency, µM (top dose mostly 57.5 µM), without a hit: at the top dose activity change, negative = inhibition, most hits filed as inhibitors; further: potency means the concentration at half of the fitted maximal effect; on the % scale 0 is the no-effect control and ±100 the full control effect; nearly all actives have a fitted effect of over 70% in size
* hit, by the source's call; ? = inconclusive; nt = no result shown; ! = not active in a repeat. Shown is part of a subset that was picked to be rich in hits. Unless noted, the call rests on the fitted dose curve; in most records, active means well fitted curve in the direction sought with a large enough effect; inconclusive means small, poorly fitted or top-dose-only effect, or another doubt; inactive means no such curve, though single readings can be large; an effect the other way counts as inactive or inconclusive.

SMILES	CBFb-RUNX1 inh	MBNL1-CUG inh	Rango dissoc inh	ClpP mod	Rango-impB inh	MBNL1 TRFRET	MBNL1-CUG Alpha	Menin-MLL HTRF	others
Cc1ccc2nc(-c3ccc(NC(=O)COc4ccccc4)cc3)sc2c1	nt	nt	nt	5%	nt	nt	nt	nt
Cc1cccc(C)c1NC(=O)C(c1ccccc1)n1c(=O)c(-c2cc3ccccc3[nH]2)nc2ccccc21 (stereo unspecified)	nt	nt	nt	12%	nt	nt	nt	nt
CC(=O)Nc1ccc(S(=O)(=O)Nc2nc3ccccc3nc2Nc2ccc3ccccc3c2)cc1	4%	2%	-23%	3.5µM*	-3%	nt	nt	nt	ClpP inh valid=?
CN(C)S(=O)(=O)Oc1ccc(Cl)cc1C(=O)Nc1cccc(C(F)(F)F)c1	10%	-2%	0%	0%	0%	nt	nt	nt
CC1=C(C(=O)Nc2ccccc2)C(c2ccc(C)cc2)N=C(Nc2nc3ccccc3o2)N1 (stereo unspecified)	-5%	-1%	1%	5µM*	-4%	nt	nt	nt	ClpP inh valid=24µM*
CN(C)S(=O)(=O)Oc1ccccc1C(=O)Nc1cccc(C(F)(F)F)c1	4%	5%	4%	86%	2%	nt	nt	nt	ClpP inh valid=1%
COc1ccc(-c2nc3ccncc3[nH]2)cc1OC	1%	20µM*	2%	28µM*	2%	6.5µM*	-8%	18µM*
Cc1cccc(-n2c(=O)[nH]c3c(C(N)=O)nc(CC(C)C)nc32)c1	3%	6%	-3%	10µM*	8%	nt	nt	nt	ClpP inh valid=4.9µM*
C=C[C@@H]1c2cc(C)ccc2N(S(=O)(=O)c2ccc(C)cc2)[C@H](c2ccc(C(C)(F)F)cc2)C1(C#N)C#N	nt	nt	nt	0%	nt	nt	nt	nt
O=C(NCc1ccccc1)C(c1cccc2ccccc12)n1c(=O)c(-c2cc3ccccc3[nH]2)nc2ccccc21 (stereo unspecified)	nt	nt	nt	42%	nt	nt	nt	nt	ClpP inh valid=6%
CCCC(O)c1nc2ccccc2n1Cc1ccccc1OC (stereo unspecified)	nt	nt	nt	0%	nt	nt	nt	nt
CCOC(=O)CCCCC(=O)c1[nH]c(=O)[nH]c1CSc1nnc2c3ccccc3n(C(C)C)c2n1	-17%	28µM*	10%	-1%	-4%	?	3.7µM*	-11%
COc1cccc2c1cc1c(=O)n(CC(=O)N3CCC(C)CC3)nc(C)n12	nt	10%	5%	2.5µM*!	0%	nt	nt	nt	ClpP inh valid=4.9µM*
c1ccc(-c2ccc(-c3cn4c(n3)CCC4)cc2)cc1	-3%	18%	1%	2.8µM*	8%	nt	nt	nt	ClpP inh valid=22µM*
COc1ccc([C@H]2CC(=O)C[C@@H](CCn3cccn3)O2)cc1	nt	nt	nt	0%	nt	nt	nt	nt
c1cncc(CNc2ncnc3sc4c(c23)CCC4)c1	6%	-2%	0%	nt	-3%	nt	nt	nt
O=C(Nc1ccc(Br)cc1)Nn1cnnc1	nt	32µM*	-4%	0%	-3%	41µM*	13%	?
